From PubChem BioAssay (Tox21)
Results filed as inconclusive are left out. Active and inactive are the calls of the source. Calls come from the whole dose curve; as a rule, active = well fitted curve in the direction sought with a large enough effect in the repeat runs; inconclusive = weak or mixed curves; inactive = no such curve, though single readings can be large; an effect the other way counts as inactive or inconclusive.

Assays:
[1] = qHTS RealTime-Glo MT Cell Viability Assay in HEK293 cells - 16 hour (AID 1224872); note: top concentration of the series differs between compounds; nearly all actives have a fitted effect of over 50% in size
In short: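 Reads taken at 0, 8, 16, 24, 32 and 40 h from the same wells. HEK293 cells (600/well) carried RealTime-Glo reagents from seeding, with compound added after a 5 h settle at 37 C.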

[2] = qHTS RealTime-Glo MT Cell Viability Assay in HepG2 cells - 8 hour (AID 1224873); note: nearly all actives have a fitted effect of over 55% in size
In short: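 Real-time viability: cells seeded at 600 per well together with NanoLuc and cell-permeant prosubstrate, compounds added after 5 h incubation. Luminescence tracked at 0, 8, 16, 24, 32 and 40 h of exposure.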

[3] = qHTS RealTime-Glo MT Cell Viability Assay in HEK293 cells - 40 hour (AID 1224874); settings: RealTime-Glo luminescence; max response: stronger effect = lower value; note: nearly all actives have a fitted effect of over 50% in size
In short: (§1)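 Measured as luminescence from the same continuously cultured HEK293 wells at successive time points (0, 8, 16, 24, 32, 40 h) after compound addition. Reagent present from seeding; dosing at 5 h; incubation 37 C.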

[4] = A CellTox Green Cytotoxicity Assay to monitor cytotoxicity in HEK293 cells - 24 hour (AID 1224875); note: nearly all actives have a fitted effect of over 45% in size; note: potency is the fitted concentration of half-maximal effect; for activity change: series mostly up to about 77 µM
In short: (§2)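 Homogeneous no-lysis format: HEK293 cell suspension mixed with CellTox Green reagent, seeded, incubated 5 h at 37 C/5% CO2, then dosed by pintool with compound in DMSO.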

[5] = A CellTox Green Cytotoxicity Assay to monitor cytotoxicity in HepG2 cells - 16 hour (AID 1224876); note: nearly all actives have a fitted effect of over 45% in size
In short: (§3)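 Fluorescent DNA-binding dye, 600 HepG2 cells/well, 5 h preincubation then compound in DMSO; same plates read at 0–40 h, 37 C.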

[6] = qHTS RealTime-Glo MT Cell Viability Assay in HepG2 cells - 32 hour (AID 1224877); note: nearly all actives have a fitted effect of over 55% in size
In short: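 HepG2 suspension premixed with RealTime-Glo reagents is plated at 600 cells per well and left 5 h at 37 C/5% CO2. Compounds in DMSO then go in, and bioluminescence reflecting viable cell number is recorded over 40 h.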

[7] = A CellTox Green Cytotoxicity Assay to monitor cytotoxicity in HepG2 cells - 24 hour (AID 1224878); note: nearly all actives have a fitted effect of over 45% in size
In short: as §3

[8] = A CellTox Green Cytotoxicity Assay to monitor cytotoxicity in HepG2 cells - 40 hour (AID 1224879); note: nearly all actives have a fitted effect of over 40% in size
In short: as §3

[9] = qHTS RealTime-Glo MT Cell Viability Assay in HEK293 cells - 0 hour (AID 1224880); note: top concentration of the series differs between compounds; nearly all actives have a fitted effect of over 45% in size
In short: as §1

[10] = A CellTox Green Cytotoxicity Assay to monitor cytotoxicity in HEK293 cells - 32 hour (AID 1224881); note: nearly all actives have a fitted effect of over 40% in size; note: potency is the fitted concentration of half-maximal effect
In short: as §2
% is set by controls: 0 for no effect and ±100 for the full control effect.

NCc1ccccc1Sc1ccccc1CO
inactive: Potency [1] | Potency [2] | max response [3] -17% | Potency [4] | Potency [5] | Potency [6] | Potency [7] | Potency [8] | Potency [9] | Potency [10]

CCCCCCCCO[C@@H]1O[C@H](CO)[C@@H](O)[C@H](O)[C@H]1O
inactive: Potency [1] | Potency [2] | max response [3] 4.48% | Potency [4] | Potency [5] | Potency [6] | Potency [7] | Potency [8] | Potency [9] | Potency [10]

O=C1C(O)=C(O)C(=O)C(O)=C1O
inactive: Potency [1] | Potency [2] | max response [3] -9.06% | Potency [4] | Potency [5] | Potency [6] | Potency [7] | Potency [8] | Potency [9]

Brc1c2ccccc2c(Br)c2ccccc12
inactive: activity change, negative = cytotoxicity [1] 0.583% [at 6.97 µM] | viability change, negative = cytotoxic [2] 0.903% [at 6.97 µM] | max response [3] 1.72% | activity change [4] -0.621% [at 6.97 µM, stronger effect = higher value] | cytotoxicity increase [5] 2.77% [at 6.97 µM] | activity change, negative = cytotoxic [6] 0.723% [at 6.97 µM] | cytotoxicity [7] 2.45% [at 6.97 µM] | cytotoxicity increase [8] -0.88% [at 6.97 µM] | activity change, negative = cytotoxicity [9] 0.766% [at 6.97 µM] | cytotoxicity increase [10] -2.57% [at 6.97 µM]

Cc1cc(N)c2cc(NC(=O)Nc3ccc4nc(C)cc(N)c4c3)ccc2n1
inactive: Potency [1] | Potency [2] | max response [3] -16.5% | Potency [4] | Potency [5] | Potency [6] | Potency [7] | Potency [8]

CC(=O)[O][Al][O]C(C)=O
inactive: Potency [1] | Potency [2] | max response [3] 6.93% | Potency [4] | Potency [5] | Potency [6] | Potency [7] | Potency [8] | Potency [9] | Potency [10]

CCNc1cc(O)ccc1C
inactive: Potency [1] | Potency [2] | max response [3] 7.99% | Potency [5] | Potency [6] | Potency [7] | Potency [8] | Potency [9]
active: Potency [4] 38.5 µM | Potency [10] 34.3 µM

O=C(O)c1ccco1
inactive: Potency [1] | Potency [2] | max response [3] 9.61% | Potency [4] | Potency [5] | Potency [6] | Potency [7] | Potency [8] | Potency [9] | Potency [10]

CCO[Si](CCCCl)(OCC)OCC
inactive: Potency [1] | Potency [2] | max response [3] 0.203% | Potency [4] | Potency [5] | Potency [6] | Potency [7] | Potency [8] | Potency [9] | Potency [10]

Cc1oc(-c2ccccc2)nc1CCOc1cccc2c1ccn2CCC(=O)O
inactive: Potency [1] | Potency [2] | max response [3] -19% | Potency [4] | Potency [5] | Potency [6] | Potency [7] | Potency [8] | Potency [9] | Potency [10]

CCO[C@H](Cc1ccc(OCCc2ccc(OS(C)(=O)=O)cc2)cc1)C(=O)O
inactive: Potency [1] | Potency [2] | max response [3] 10.3% | Potency [4] | Potency [5] | Potency [6] | Potency [7] | Potency [8] | Potency [9] | Potency [10]

O=C1CCC(=O)O1
inactive: Potency [1] | Potency [2] | max response [3] 3.63% | Potency [4] | Potency [5] | Potency [6] | Potency [7] | Potency [8] | Potency [9]

COS(=O)(=O)C(F)(F)F
inactive: Potency [1] | Potency [2] | max response [3] 11.7% | Potency [4] | Potency [5] | Potency [6] | Potency [7] | Potency [8] | Potency [9] | Potency [10]

CC[N+](C)(CC)CCOC(=O)C(O)(c1ccccc1)C1CCCCC1 (configuration not stated)
inactive: Potency [1] | Potency [2] | max response [3] 6.78% | Potency [4] | Potency [5] | Potency [6] | Potency [7] | Potency [8]

CCOC(=O)C(F)(F)F
inactive: Potency [1] | Potency [2] | max response [3] 6.21% | Potency [4] | Potency [5] | Potency [6] | Potency [7] | Potency [8] | Potency [9]

C1CCCNCCC1
inactive: Potency [1] | Potency [2] | max response [3] -5.84% | Potency [4] | Potency [5] | Potency [6] | Potency [7] | Potency [8] | Potency [9] | Potency [10]

CC(C)CC(=O)C1C(=O)c2ccccc2C1=O
inactive: Potency [1] | Potency [2] | max response [3] 0.634% | Potency [4] | Potency [5] | Potency [6] | Potency [7] | Potency [8] | Potency [9] | Potency [10]

CC(CSC(=O)c1ccccc1)C(=O)N1C[C@@H](Sc2ccccc2)C[C@H]1C(=O)O (some centres not stated)
inactive: activity change, negative = cytotoxicity [1] -4.93% [at 15.8 µM] | viability change, negative = cytotoxic [2] 1.39% [at 15.8 µM] | max response [3] -5.01% | activity change [4] 3.46% [at 15.8 µM, stronger effect = higher value] | cytotoxicity increase [5] -2.05% [at 15.8 µM] | activity change, negative = cytotoxic [6] 4.17% [at 15.8 µM] | cytotoxicity [7] -1.93% [at 15.8 µM] | cytotoxicity increase [8] -0.523% [at 15.8 µM] | activity change, negative = cytotoxicity [9] -6.47% [at 15.8 µM] | cytotoxicity increase [10] 1.09% [at 15.8 µM]

C[C@@H]1C[C@H]2O[C@@]3(O[C@@H]2C(C)(C)O)[C@H](O)[C@@]2(C)[C@@H]4CC[C@H]5C(C)(C)[C@@H](O[C@@H]6OC[C@@H](O)[C@H](O)[C@H]6O)CC[C@@]56C[C@@]46CC[C@]2(C)[C@@H]13
inactive: Potency [1] | Potency [2] | max response [3] -15.4% | Potency [4] | Potency [5] | Potency [6] | Potency [7] | Potency [8] | Potency [10]
